Here are results for 30 compounds from PubChem BioAssay (Tox21).

Results filed as inconclusive are left out. A call without a number means that no potency is given here. Values without a mark were called inactive. Calls of active or inactive are those of the source. Unless noted, calls follow the shape of the dose curve; as a rule, active = well fitted cell-killing curve with a large enough effect in the repeat runs; inconclusive = weak or mixed curves, or effect the other way; inactive = no such curve, though single readings can be large or run the other way.

Sequence of Bile acid receptor (Homo sapiens) (Q96RI1 whole entry, looked up): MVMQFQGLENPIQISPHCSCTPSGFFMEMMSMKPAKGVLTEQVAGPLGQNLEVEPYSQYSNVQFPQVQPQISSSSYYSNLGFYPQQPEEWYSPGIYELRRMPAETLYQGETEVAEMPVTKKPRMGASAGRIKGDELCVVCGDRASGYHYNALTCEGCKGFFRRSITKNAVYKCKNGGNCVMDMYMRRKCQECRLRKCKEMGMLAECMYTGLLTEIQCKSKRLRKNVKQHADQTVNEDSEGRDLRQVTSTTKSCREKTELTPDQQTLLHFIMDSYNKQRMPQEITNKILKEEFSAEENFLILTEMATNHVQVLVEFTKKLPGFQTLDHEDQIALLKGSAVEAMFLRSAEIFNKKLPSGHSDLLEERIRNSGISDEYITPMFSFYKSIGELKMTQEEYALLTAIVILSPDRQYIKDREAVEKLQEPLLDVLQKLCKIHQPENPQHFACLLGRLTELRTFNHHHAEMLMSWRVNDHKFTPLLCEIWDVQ

The target of one test is Bile acid receptor (Homo sapiens) (UniProt Q96RI1). As to the kind of experiment: qHTS assay to identify small molecule antagonists of the farnesoid-X-receptor (FXR) signaling pathway (AID 743217; active = well fitted inhibition curve with a large enough effect in the signal ratio in the repeat runs, not every such curve was filed as active; the % refers to the signal ratio). Conditions: HEK293T FXR-UAS-bla, beta-lactamase ratio, CDCA-stimulated, 16 h; series mostly up to 62.6 µM; activity change, negative = inhibition: at the top concentration. In a few lines:
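FXR-UAS-bla HEK 293T cells pre-incubated 5 h at 37 °C, then exposed to compounds with chenodeoxycholic acid (50 uM final) for 16 h at 37 °C. Beta-lactamase reporter read by LiveBLAzer B/G FRET substrate fluorescence after 2 h at room temperature.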
Consider `CCOC(=O)C(C)(C)Oc1ccc(Cl)cc1`, for which the Potency entry was “inactive”. Same read-out and setting: as for `CC(O)COc1ccccc1` (stereo not drawn), the entry is “inactive”; as for `COC(=O)c1ccc(C=O)cc1`, “inactive”. Same read-out and setting: as for `Cc1ccc(O)c(-n2nc3ccccc3n2)c1`, the entry is “inactive”. Consider `Cc1cccc2ccccc12`, for which the “activity change, negative = inhibition” value was 0.574%. `CC(=O)CCC(C)C`: the Potency result was “inactive”. Take `CCCCCCCCOc1ccc(C(=O)c2ccccc2)c(O)c1`: the “activity change, negative = inhibition” value was -14.4%.

Tested on in another test: not listed separately
As to the kind of experiment: qHTS assay to identify small molecule agonists of the farnesoid-X-receptor (FXR) signaling pathway - cell viability counter screen (AID 743218). Also: nearly all actives have a fitted effect of over 45% in size. Conditions: FXR-bla HEK293T viability, CellTiter-Glo luminescence, 16 h; series mostly up to 62.6 µM; viability change, negative = cytotoxic: at the top concentration. In a few lines: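 FXR-UAS-bla HEK 293T cells, plated 5 h at 37 C, were exposed to compounds for 16 h at 37 C. CellTiter-Glo was then added to the same wells as the bla readout; luminescence read after 30 min at room temperature.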
In the case of `CCCCNC(=O)NS(=O)(=O)c1ccc(N)cc1`, the Potency entry is “inactive”. Still for that read-out and setting: then `CCCCCCCCCCCCCCCCCC(=O)OCC(O)CO` (stereo not drawn), with “inactive”. Same read-out and setting: then `COCC(C)N` (stereo not drawn), with “inactive”; and `CCCCCCCCCCCCCC(=O)OC(C)C`, with “inactive”; and `N[C@@H](Cc1c[nH]c2ccccc12)C(=O)O`, with “inactive”. As for `CCCCC/C(C=O)=C\c1ccccc1`, the Potency entry was “inactive”. For `C=CCOC(=O)CC(C)C`, the Potency result was “inactive”.

`CC(=O)c1ccc(S(=O)(=O)NC(=O)NC2CCCCC2)cc1`: the Potency entry is “inactive”. On to `COC(=O)c1ccc(O)cc1`, for which the Potency entry is “inactive”. Same read-out and setting: then `Oc1cccc(O)c1`, with “inactive”. With `COc1ccccc1O`, the “viability change, negative = cytotoxic” value was 16.8% [at 81.1 µM]. On the same count and under the same terms, then `CC(C)CC(C)CC(O)CC(C)C` (stereo not drawn), with 6.56% [at 81.1 µM]. Consider `NC(=O)N1c2ccccc2C=Cc2ccccc21`, for which the Potency entry is “inactive”. On to `O=C1CCCCCN1`, for which the “viability change, negative = cytotoxic” value was -3.67%.

`O=c1c(-c2ccc(O)cc2)coc2cc(O)cc(O)c12`: the Potency entry was “inactive”. Consider `O=C(O)Cc1cccc2ccccc12`, for which the Potency result is “inactive”. In the case of `COc1cc(O)c(C(=O)c2ccccc2)cc1S(=O)(=O)O`, the Potency result was “inactive”. Same read-out and setting: as for `CCCCOCCOCCOC(C)=O`, the entry is “inactive”; as for `Cn1cnc2c1c(=O)[nH]c(=O)n2C`, “inactive”. Take `COCCOCCOC`: the “viability change, negative = cytotoxic” value is 0.147%. As for `CCOC(=O)C(C)(C)Oc1ccc(Cl)cc1`, the Potency entry was “inactive”. For `CC(O)COc1ccccc1` (stereo not drawn), the Potency entry is “inactive”. `Cc1cccc(C)c1O`: the Potency entry is “inactive”. As to `COC(=O)c1ccc(C=O)cc1`, the Potency result was “inactive”. On the same count and under the same terms, as for `Cc1ccc(O)c(-n2nc3ccccc3n2)c1`, the entry is “inactive”. On to `Cc1cccc2ccccc12`, for which the Potency entry was “inactive”. The same measure, in the same setting: then `CC(=O)CCC(C)C`, with “inactive”.

In the case of `O=[N+]([O-])c1ccc(O)cc1`, the Potency entry was “inactive”. Take `Cc1c(N(C)CS(=O)(=O)O)c(=O)n(-c2ccccc2)n1C`: the “viability change, negative = cytotoxic” value was -5.57%.

For the next test, the target named is Bile acid receptor (Homo sapiens) (UniProt Q96RI1). The test is described as follows: qHTS assay to identify small molecule agonists of the farnesoid-X-receptor (FXR) signaling pathway (AID 743220; active = well fitted activation curve with a large enough effect in the signal ratio in the repeat runs, not every such curve was filed as active; the % refers to the signal ratio). Conditions: HEK293T FXR-UAS-bla, beta-lactamase FRET ratio, 16 h; series mostly up to 62.6 µM; activation: at the top concentration. An outline of the steps:
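Beta-lactamase reporter under UAS control in GeneBLAzer FXR HEK 293T cells (5000/well) measured with LiveBLAzer FRET substrate after 2 h at room temperature. Compound exposure lasted 16 h at 37C.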
In general terms: qHTS replaces the single test concentration by a dilution series.
For the compound `CCCCCCCCCCCCCCCCCC(=O)OCC(O)CO` (stereo not drawn), the result was inactive. Same read-out and setting: as for `COCC(C)N` (stereo not drawn), the entry is “inactive”. On the same count and under the same terms, then `CCCCCCCCCCCCCC(=O)OC(C)C`, with “inactive”. The same measure, in the same setting: as for `CCCCC/C(C=O)=C\c1ccccc1`, the entry is “inactive”; as for `C=CCOC(=O)CC(C)C`, “inactive”; as for `CC(=O)c1ccc(S(=O)(=O)NC(=O)NC2CCCCC2)cc1`, “inactive”. On to `Oc1cccc(O)c1`, for which the result was inactive. As for `COc1ccccc1O`, the outcome was inactive. The same measure, in the same setting: as for `CC(C)CC(C)CC(O)CC(C)C` (stereo not drawn), the entry is “inactive”.

Consider `O=C1CCCCCN1`, for which the result was inactive.

Turning to `O=c1c(-c2ccc(O)cc2)coc2cc(O)cc(O)c12`, the outcome was inactive. `O=C(O)Cc1cccc2ccccc12`: the outcome was inactive.

`COc1cc(O)c(C(=O)c2ccccc2)cc1S(=O)(=O)O`: the result was inactive. The same measure, in the same setting: as for `Cn1cnc2c1c(=O)[nH]c(=O)n2C`, the entry is “inactive”; as for `COCCOCCOC`, “inactive”; as for `CCOC(=O)C(C)(C)Oc1ccc(Cl)cc1`, “inactive”. On to `CC(O)COc1ccccc1` (stereo not drawn), for which the result was inactive.

As for `COC(=O)c1ccc(C=O)cc1`, the result was inactive. `Cc1ccc(O)c(-n2nc3ccccc3n2)c1`: the result was inactive. The same measure, in the same setting: then `Cc1cccc2ccccc12`, with “inactive”; and `CC(=O)CCC(C)C`, with “inactive”; and `CCCCCCCCOc1ccc(C(=O)c2ccccc2)c(O)c1`, with “inactive”.
